Assay [1] addresses Estrogen receptor beta (Homo sapiens) (UniProt Q92731). In words: qHTS assay to identify small molecule antagonists of the estrogen receptor beta (ER-beta) signaling pathway (AID 1259378; active = well fitted inhibition curve with a large enough effect in the signal ratio in the repeat runs, not every such curve was filed as active; the % refers to the signal ratio; also: potency is read from the fitted curve at half-maximal effect). The procedure, abridged: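 ER-beta-UAS-bla HEK293T cells in 2% charcoal-stripped FBS medium treated with compound plus 1nM final 17-beta-estradiol for 16 hr at 37C. Beta-lactamase reporter read by FRET substrate fluorescence after 2 hours at room temperature.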
(qHTS replaces the single test concentration by a dilution series.)

The nature of assay [2]: qHTS assay to identify small molecule agonists of the androgen receptor (AR) signaling pathway in the presence of an antagonist - cell viability counter screen (AID 1259379; active = well fitted curve in the direction sought with a large enough effect in the repeat runs; an effect the other way counts as inactive or inconclusive; also: nearly all actives have a fitted effect of over 25% in size; also: potency is read from the fitted curve at half-maximal effect). The procedure, abridged:
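In MDA-kb2 cells (human breast carcinoma, MMTV-luciferase), compounds at 15 concentrations plus 3.0uM nilutamide; 16 hr, 37C, 0% CO2; CellTiter-Fluor fluorescence read for viability.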

Assay [3] is described as follows: qHTS assay to identify small molecule agonists of the estrogen receptor beta (ER-beta) signaling pathway - cell viability counter screen (AID 1259380; active = well fitted curve in the direction sought with a large enough effect in the repeat runs; an effect the other way counts as inactive or inconclusive; also: nearly all actives have a fitted effect of over 30% in size; also: potency is read from the fitted curve at half-maximal effect). In outline:
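Viability of ER-beta-UAS-bla HEK293T cells was determined by CellTiter-Glo luminescence following 16 hr treatment with test compounds at 37C.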

Assay [4] in a line: qHTS assay to identify small molecule antagonists of the estrogen receptor beta (ER-beta) signaling pathway - cell viability counter screen (AID 1259382; active = well fitted curve in the direction sought with a large enough effect in the repeat runs; an effect the other way counts as inactive or inconclusive; also: nearly all actives have a fitted effect of over 55% in size; also: potency is read from the fitted curve at half-maximal effect). The procedure, abridged:
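Tox21 10K library tested in qHTS format on ER-beta-bla HEK293T cells stimulated with 1nM E2; 16 hr treatment at 37C. Same-well CellTiter-Glo luminescence served as the cell viability measure.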

The nature of assay [5]: qHTS assay to identify small molecule agonists or antagonists of the thyroid stimulating hormone receptor (TSHR) signaling pathway - wild type cell line counter screen (AID 1259384). In outline:
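Wild-type Hek293 cells, 800/well, 18 h at 37C, then compound with Ro20-1724 for 30 min RT. cAMP by HTRF (cAMP-d2/anti-cAMP cryptate), 1 h RT, fluorescence read. 15 concentrations, triplicates.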

Assay [6] addresses Thyrotropin receptor (Homo sapiens) (UniProt P16473). Description: qHTS assay to identify small molecule antagonists of the thyroid stimulating hormone receptor (TSHR) signaling pathway (AID 1259385). Also: nearly all actives have a fitted effect of over 20% in size. Also: potency is read from the fitted curve at half-maximal effect. The procedure, abridged: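 TSHR-HEK293 cells (800/well) plated 18 h, then compounds with Ro20-1724 and TSH at 1.5 ng/mL final, 30 min at room temperature. cAMP quantified by HTRF (cAMP-d2/anti-cAMP-cryptate, 1 h); 15 concentrations in triplicate.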

Assay [7] in a line: qHTS assay to identify small molecule agonists of the estrogen receptor alpha (ER-alpha) signaling pathway in the presence of an antagonist - cell viability counter screen (AID 1259386; active = well fitted curve in the direction sought with a large enough effect in the repeat runs; an effect the other way counts as inactive or inconclusive;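 also: cells exposed to compounds for 22 h at 37 °C before the viability read; nearly all actives have a fitted effect of over 30% in size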; also: potency is read from the fitted curve at half-maximal effect). The procedure, abridged: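 Fluorescent CellTiter-Fluor viability signal from VM7Luc4E2 cells, with the reagent added during the final hour of a 22hr compound exposure at 37C in the presence of 10.0nM ICI-182,780.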

For assay [8], the target named is Progesterone receptor (Homo sapiens) (UniProt P06401). In words: qHTS assay to identify small molecule agonists of the progesterone receptor (PR) signaling pathway (AID 1346784). Also: nearly all actives have a fitted effect of over 30% in size. In outline:
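Agonist mode, quantitative HTS format in a HEK 293T line expressing a UAS-controlled beta-lactamase reporter; 16 hr compound exposure at 37C in 2% charcoal-stripped FBS, then LiveBLAzer B/G FRET fluorescence.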

Assay [9] concerns the target Estrogen receptor (Homo sapiens) (UniProt P03372). In words: qHTS assay to identify small molecule agonists of the estrogen receptor alpha (ER-alpha) signaling pathway in the presence of an antagonist (AID 1259383). Also: top concentration of the series differs between compounds; nearly all actives have a fitted effect of over 15% in size. The procedure, abridged:
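In VM7Luc4E2 cells, 4,000 per well, compounds at 15 concentrations were co-incubated 22hr at 37C with 10.0nM final ICI-182,780. Luminescence from the stably transfected 4×ERE-luciferase reporter was recorded 30min after ONE-Glo addition.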

The target of assay [10] is Androgen receptor (Homo sapiens) (UniProt P10275). In words: qHTS assay to identify small molecule agonists of the androgen receptor (AR) signaling pathway in the presence of an antagonist (AID 1259381). Also: nearly all actives have a fitted effect of over 15% in size. Also: potency is read from the fitted curve at half-maximal effect. In outline: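 Here, 15-concentration compound series were pin-transferred onto MDA-kb2 MMTV-luciferase cells already dosed with nilutamide (3.0uM final). After 16hr at 37C, ONE-Glo was added and luminescence read 30min later at room temperature.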

Several values for one entry are separate records, joined by “and”; a condition that tells them apart may be missing. Identical values can stand only once. Results filed as inconclusive are left out. Where a structure was tested more than once in an assay, its records may differ in their call. Activity calls are given as the source filed them. Unless noted, calls follow the shape of the full dose curve.

Sequence of Estrogen receptor beta (Homo sapiens) (Q92731 whole entry, looked up): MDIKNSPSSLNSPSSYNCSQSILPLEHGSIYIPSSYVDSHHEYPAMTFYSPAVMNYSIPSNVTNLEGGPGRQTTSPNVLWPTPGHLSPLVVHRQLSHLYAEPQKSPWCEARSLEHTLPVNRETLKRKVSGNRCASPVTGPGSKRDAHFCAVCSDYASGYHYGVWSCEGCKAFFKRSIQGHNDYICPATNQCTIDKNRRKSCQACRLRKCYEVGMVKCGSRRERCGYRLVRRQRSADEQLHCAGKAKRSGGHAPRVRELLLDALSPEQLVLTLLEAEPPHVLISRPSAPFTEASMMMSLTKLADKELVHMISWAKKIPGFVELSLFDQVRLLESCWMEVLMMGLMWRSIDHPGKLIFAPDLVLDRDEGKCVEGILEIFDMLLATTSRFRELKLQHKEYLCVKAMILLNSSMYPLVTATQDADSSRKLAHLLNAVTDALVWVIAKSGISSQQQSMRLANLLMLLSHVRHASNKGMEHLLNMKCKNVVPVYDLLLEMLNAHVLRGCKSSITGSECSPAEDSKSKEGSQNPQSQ
Sequence of Progesterone receptor (Homo sapiens) (P06401 whole entry, looked up): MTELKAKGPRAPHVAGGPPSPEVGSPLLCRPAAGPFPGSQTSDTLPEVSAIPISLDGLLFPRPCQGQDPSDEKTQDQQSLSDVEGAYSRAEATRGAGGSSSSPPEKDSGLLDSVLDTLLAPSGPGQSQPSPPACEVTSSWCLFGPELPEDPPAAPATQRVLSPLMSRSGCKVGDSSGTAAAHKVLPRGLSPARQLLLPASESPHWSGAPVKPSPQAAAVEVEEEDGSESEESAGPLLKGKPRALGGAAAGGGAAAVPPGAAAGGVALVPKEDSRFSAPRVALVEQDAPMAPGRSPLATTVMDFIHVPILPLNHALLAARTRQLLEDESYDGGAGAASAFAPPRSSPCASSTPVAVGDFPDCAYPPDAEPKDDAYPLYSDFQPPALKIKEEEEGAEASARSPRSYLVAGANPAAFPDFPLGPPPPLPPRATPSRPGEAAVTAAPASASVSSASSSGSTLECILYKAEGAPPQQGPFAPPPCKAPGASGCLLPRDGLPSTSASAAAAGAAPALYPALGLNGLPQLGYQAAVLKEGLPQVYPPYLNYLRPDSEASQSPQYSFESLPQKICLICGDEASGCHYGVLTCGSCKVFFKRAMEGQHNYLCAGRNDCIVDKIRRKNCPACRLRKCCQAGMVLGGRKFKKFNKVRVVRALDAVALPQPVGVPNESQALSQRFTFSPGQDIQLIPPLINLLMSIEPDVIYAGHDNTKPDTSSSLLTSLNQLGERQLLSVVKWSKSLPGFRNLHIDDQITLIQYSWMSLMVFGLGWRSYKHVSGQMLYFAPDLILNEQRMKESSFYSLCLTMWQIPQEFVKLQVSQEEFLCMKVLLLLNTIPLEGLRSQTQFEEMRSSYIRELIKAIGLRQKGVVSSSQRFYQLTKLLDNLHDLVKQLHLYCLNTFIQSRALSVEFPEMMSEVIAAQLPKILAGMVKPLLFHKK
Sequence of Androgen receptor (Homo sapiens) (P10275 whole entry, looked up): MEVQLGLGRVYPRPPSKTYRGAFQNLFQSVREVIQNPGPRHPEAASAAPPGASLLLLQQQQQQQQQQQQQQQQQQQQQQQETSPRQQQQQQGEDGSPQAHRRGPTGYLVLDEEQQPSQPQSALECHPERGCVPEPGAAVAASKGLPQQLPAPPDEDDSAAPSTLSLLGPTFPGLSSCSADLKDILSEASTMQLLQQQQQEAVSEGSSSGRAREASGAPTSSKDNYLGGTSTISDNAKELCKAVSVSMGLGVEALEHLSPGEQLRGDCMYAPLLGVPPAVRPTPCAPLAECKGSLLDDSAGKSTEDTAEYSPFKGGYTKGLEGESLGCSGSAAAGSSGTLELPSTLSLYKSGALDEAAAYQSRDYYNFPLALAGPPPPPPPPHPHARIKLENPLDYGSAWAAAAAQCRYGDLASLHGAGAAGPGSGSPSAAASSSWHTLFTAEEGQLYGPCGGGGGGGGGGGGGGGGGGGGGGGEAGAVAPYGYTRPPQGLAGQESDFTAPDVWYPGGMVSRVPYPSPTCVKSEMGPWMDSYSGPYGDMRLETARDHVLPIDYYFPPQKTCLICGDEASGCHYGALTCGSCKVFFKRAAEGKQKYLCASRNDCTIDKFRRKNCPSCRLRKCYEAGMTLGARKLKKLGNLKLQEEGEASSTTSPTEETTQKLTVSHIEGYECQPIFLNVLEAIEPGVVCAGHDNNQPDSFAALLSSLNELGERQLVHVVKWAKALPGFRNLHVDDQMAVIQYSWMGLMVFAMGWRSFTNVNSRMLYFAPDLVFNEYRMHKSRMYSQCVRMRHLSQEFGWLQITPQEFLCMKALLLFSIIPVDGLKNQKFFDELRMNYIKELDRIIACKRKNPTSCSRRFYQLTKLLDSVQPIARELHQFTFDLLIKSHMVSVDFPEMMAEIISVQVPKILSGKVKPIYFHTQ
Sequence of Thyrotropin receptor (Homo sapiens) (P16473 whole entry, looked up): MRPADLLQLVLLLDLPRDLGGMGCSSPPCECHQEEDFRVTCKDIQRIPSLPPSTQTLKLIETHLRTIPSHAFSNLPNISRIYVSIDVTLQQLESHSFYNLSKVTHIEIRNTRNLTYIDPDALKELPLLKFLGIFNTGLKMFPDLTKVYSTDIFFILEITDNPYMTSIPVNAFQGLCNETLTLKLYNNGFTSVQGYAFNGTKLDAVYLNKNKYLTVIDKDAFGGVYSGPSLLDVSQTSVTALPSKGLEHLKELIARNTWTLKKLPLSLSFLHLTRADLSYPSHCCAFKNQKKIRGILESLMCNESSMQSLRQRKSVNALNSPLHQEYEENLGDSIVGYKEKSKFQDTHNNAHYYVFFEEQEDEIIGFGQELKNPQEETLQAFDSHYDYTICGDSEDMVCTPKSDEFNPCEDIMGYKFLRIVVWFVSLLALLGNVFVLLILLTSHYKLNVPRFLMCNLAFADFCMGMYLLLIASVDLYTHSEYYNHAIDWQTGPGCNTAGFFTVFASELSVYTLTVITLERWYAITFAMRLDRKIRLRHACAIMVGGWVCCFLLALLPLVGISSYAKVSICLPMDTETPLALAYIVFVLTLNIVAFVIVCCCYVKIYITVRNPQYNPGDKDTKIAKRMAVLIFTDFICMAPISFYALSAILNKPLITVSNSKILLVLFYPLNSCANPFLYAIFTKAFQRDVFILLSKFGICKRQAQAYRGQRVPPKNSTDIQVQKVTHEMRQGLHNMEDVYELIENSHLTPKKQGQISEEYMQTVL
Sequence of Estrogen receptor (Homo sapiens) (P03372 whole entry, looked up): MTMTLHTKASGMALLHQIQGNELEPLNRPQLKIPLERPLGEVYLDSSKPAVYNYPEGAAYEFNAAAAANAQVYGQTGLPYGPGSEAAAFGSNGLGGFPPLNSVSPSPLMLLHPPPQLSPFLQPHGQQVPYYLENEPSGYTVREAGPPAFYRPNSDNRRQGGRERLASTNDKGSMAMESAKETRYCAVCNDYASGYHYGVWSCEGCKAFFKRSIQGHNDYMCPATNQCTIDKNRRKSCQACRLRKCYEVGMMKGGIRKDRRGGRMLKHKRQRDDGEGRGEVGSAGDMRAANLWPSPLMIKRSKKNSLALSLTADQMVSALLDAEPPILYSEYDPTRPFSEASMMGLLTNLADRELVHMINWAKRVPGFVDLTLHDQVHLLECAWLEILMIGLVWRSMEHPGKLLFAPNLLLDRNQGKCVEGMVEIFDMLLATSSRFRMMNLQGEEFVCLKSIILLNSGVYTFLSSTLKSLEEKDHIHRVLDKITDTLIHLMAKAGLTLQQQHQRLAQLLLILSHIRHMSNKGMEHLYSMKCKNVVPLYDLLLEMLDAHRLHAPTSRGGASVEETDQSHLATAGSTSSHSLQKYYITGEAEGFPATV

As to `CC(C)=CC1CC(C)CCO1` (stereo not given), the Potency entry in assay [1], in assay [2], in [3], in [4], in assay [6] and in [7] was “inactive” throughout. The call in assay [5] and in assay [8] was inactive.

With `Clc1ccc(C(c2ccccc2Cl)C(Cl)Cl)cc1` (stereo not given), the Potency in assay [1] was 19.3 µM (active); in [3], 48.6 µM (active). Besides, the Potency result in [2], in assay [4], in [6] and in assay [7] was “inactive” in each case. The compound was classed as inactive in assay [5] and in assay [8].

`CC(C)(C)C1=CC(=O)C=C(C(C)(C)C)C1=O`: the Potency result in assay [1], in [2], in [3], in assay [4] and in assay [7] was “inactive” in each case. For the same compound, the outcome in assay [5] and in [8] was inactive.

Consider `CCc1c(C(=O)O)c(=O)cnn1-c1ccc(Cl)cc1`, for which the Potency result in assay [1], in [2], in assay [3], in assay [4], in [6] and in assay [7] was “inactive” each time. The outcome in assay [5] and in assay [8] was inactive.

On to `CCc1cccc(CC)c1N(COC)C(=O)CS(=O)(=O)O`, for which the Potency result in assay [1], in [2], in [3], in [4], in assay [9] and in [7] was “inactive” in each case. Further, the call in assay [5] and in assay [8] was inactive.

Consider `CNC(=O)c1cc(Oc2ccc(NC(=O)Nc3ccc(Cl)c(C(F)(F)F)c3)cc2)ccn1`, for which the Potency was 9.44 µM (active) in assay [1], 29.8 µM (active) in [2] and 29.8 µM (active) in [3]. In addition, the Potency entry in assay [9] and in [6] was “inactive” each time. Also, in assay [5], the result was inactive.

Regarding `CC(C)(C)c1cc(/C=C2\SC(=N)NC2=O)cc(C(C)(C)C)c1O`, the Potency in assay [1] was 21.7 µM (active). Besides, the Potency entry in assay [2], in assay [4], in [9] and in [6] was “inactive” throughout. For the same compound, the result in assay [5] was inactive.

Turning to `Cc1occc1SSc1ccoc1C`, the Potency result in assay [1], in assay [2], in assay [4], in assay [6] and in [7] was “inactive” each time. The compound was called inactive in assay [5] and in assay [8].

For the compound `c1ccc(Nc2cccc3ccccc23)cc1`, the Potency in [1] is 31 µM (active) and 54.5 µM (active); in assay [3] it was 54.5 µM (active). Also, the Potency entry in assay [2], in assay [9], in assay [6] and in [7] was “inactive” in each case. Also, the compound was called inactive in assay [5].

Consider `CC1=C(/C=C/C(C)=C/C=C/C(C)=C/C(=O)Nc2ccc(O)cc2)C(C)(C)CCC1`, for which the Potency is 49.8 µM (active) and 23.7 µM (active) in assay [2]; 62.7 µM (active) and 26.6 µM (active) in assay [3]; 8.85 µM (active) and inactive in [10]; 70.3 µM (active) in assay [4]; 31.4 µM (active) and 13.3 µM (active) in assay [7]. The Potency entry in [9] and in assay [6] was “inactive” each time. The call in [5] was inactive.

As to `CCCC(O)C(O)CO` (stereo not given), the Potency result in [1], in [2], in assay [10], in assay [4], in [6] and in assay [7] was “inactive” each time. Besides, the compound was classed as inactive in assay [5] and in assay [8].

Take `O=C1Nc2ccc(Cl)cc2[C@@](C#CC2CC2)(C(F)(F)F)O1`: in assay [1], the Potency is 23.7 µM (active). The Potency result in assay [2], in assay [6] and in assay [7] was “inactive” throughout. The compound was called inactive in assay [5].

Regarding `CCN(CC)CCOc1ccc(C(O)(Cc2ccc(Cl)cc2)c2ccc(C)cc2)cc1` (stereo not given), the Potency in assay [1] is 10.6 µM (active); in assay [3], 26.6 µM (active); in assay [4], 29.8 µM (active); in assay [6], 29.8 µM (active). The Potency entry in assay [9] and in [7] was “inactive” throughout. The compound was classed as inactive in assay [5] and in [8].

On to `CC(C)c1ccc(O)c(C(C)C)c1`, for which the Potency result in [1], in assay [2], in assay [4], in assay [9], in assay [6] and in assay [7] was “inactive” each time. The outcome in [5] and in [8] was inactive.

For `CCCOc1sc(C(=O)N2CCC(c3cc(CN)ccc3F)CC2)c(C)c1Br`, the Potency in assay [2] is 56 µM (active); in assay [3] it was 28.1 µM (active); in assay [4], 25 µM (active); in assay [6], 56 µM (active). Also, the Potency result in assay [10] and in assay [9] was “inactive” in each case. The outcome in assay [5] was inactive.

Regarding `CSc1c(Cl)c(Cl)c(Cl)c(Cl)c1Cl`, the Potency result in assay [1], in assay [2], in assay [4] and in [7] was “inactive” throughout. For the same compound, the call in [5] and in [8] was inactive.

For the compound `O=C(O)c1cccc(Cl)n1`, the Potency entry in [2], in [3], in assay [10], in [4], in [9] and in assay [6] was “inactive” each time. For the same compound, the Potency result in assay [7] was “inactive”. Moreover, the call in assay [5] and in assay [8] was inactive.

On to `CN(Cc1cc(Br)cc(Br)c1N)C1CCCCC1`, for which the Potency entry in assay [1], in assay [2], in assay [4], in assay [9] and in [7] was “inactive” each time. Moreover, the call in assay [5] and in [8] was inactive. The Potency in [6] is 29.8 µM (active).

In the case of `CCCCCCCCCCCCN(CCO)CCO`, the Potency in assay [2], in assay [3] and in assay [4] was 60.9 µM (active) in each case. In addition, the Potency entry in assay [10], in assay [9], in assay [6] and in assay [7] was “inactive” throughout. The compound was classed as inactive in [5].

Values taken from PubChem BioAssay (Tox21).
